In all, about 63,000 compounds went through this assay and about 1,100 (1.7%) were called active. What follows is part of a selection rich in actives, with near analogues and random picks from the rest. Results with a measured potency or affinity are listed apart. A number with no mark means an inactive call.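 The calls were made as follows: active = compounds whose percent cytotoxicity in the single-dose primary screen, scaled between solvent and toxic-drug controls, exceeds 50; inactive = the rest.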
Assay: cytotoxicity in KRAS-transformed pancreatic duct cells, primary screen, cell-based, fluorescence, HTS (AID 431);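 also: 0% = DMSO solvent wells and 100% = doxorubicin-treated wells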
Settings: HPDE-C7K KRASV12 cells, Alamar Blue viability, 48 h; at 10 µM; active compounds read high

**Q.** For `Cc1ccc(OCCN2CCN(C(=O)CCC(=O)Nc3nnc(C(C)C)s3)CC2)cc1`, which cytotoxicity is on record?
**A.** 14.3%

**Q.** With `COc1ccc(-c2oc3ncnc(NCCN4CCOCC4)c3c2-c2ccc(OC)cc2)cc1` as the compound, how does the cytotoxicity read?
**A.** 4%

**Q.** Which cytotoxicity does the source give for `O=C(CN1CCN(c2ccc(Cl)cc2)CC1)Nc1ccc(F)c(F)c1` here?
**A.** -4.6%

**Q.** For `CCOc1ccc2nc(NCCO)[nH]c2c1`, which cytotoxicity is on record?
**A.** 4.8%

**Q.** Which cytotoxicity does the source give for `Clc1ccccc1CSc1ncccn1` here?
**A.** -6%

**Q.** For `COc1ccc(C2CC(=O)c3c(C)nc(N4CCN(Cc5ccccc5)CC4)nc3C2)cc1OC` (centres undefined), which cytotoxicity is on record?
**A.** 39.3%

**Q.** For `Cc1cccn2c(=O)c3cc(C(=O)N4c5ccccc5CC4C)n(C)c3nc12` (centres undefined), which cytotoxicity is on record?
**A.** 77.7% (active)

**Q.** With `Cc1ccc(S(=O)(=O)C(C#N)c2nc3ccccc3nc2N2CC(C)OC(C)C2)cc1C` (centres undefined) as the compound, how does the cytotoxicity read?
**A.** 76.5% (active)

**Q.** With `O=C(NCCCN1CCN(CCCNC(=O)c2ccc3c(c2)OCO3)CC1)c1ccc2c(c1)OCO2` as the compound, how does the cytotoxicity read?
**A.** -34.5%

**Q.** Which cytotoxicity does the source give for `CCOC(=O)c1nnn(-c2nonc2N)c1COc1ccccc1` here?
**A.** -16.7%

**Q.** Which cytotoxicity does the source give for `NC1=NC2(CCN(Cc3ccccc3)CC2)n2c(nc3ccccc32)N1` here?
**A.** 1%

**Q.** Which cytotoxicity does the source give for `CCOc1ccc(/C(O)=C2\C(=O)C(=O)N(CCN(C)C)C2c2cc(OC)ccc2OC)cc1Cl` (centres undefined) here?
**A.** -1.7%

**Q.** Which cytotoxicity does the source give for `Cc1cnc(NC(=O)CSc2ncc(-c3ccccc3)n2Cc2ccco2)s1` here?
**A.** -4.7%

**Q.** With `CC(=O)O[C@@]12CO[C@@H]1C[C@H](O)[C@@]1(C)C(=O)[C@H](O)C3=C(C)[C@@H](OC(=O)[C@H](O)[C@@H](NC(=O)OC(C)(C)C)c4ccccc4)C[C@](O)([C@@H](OC(=O)c4ccccc4)[C@H]21)C3(C)C` as the compound, how does the cytotoxicity read?
**A.** 52.1% (active)

**Q.** For `Cc1ccc(C(C)C)cc1S(=O)(=O)NCc1cccnc1`, which cytotoxicity is on record?
**A.** 0.8%

**Q.** For `N#Cc1c(NCCCO)nc(-c2ccccc2)c2c1CCCC2`, which cytotoxicity is on record?
**A.** 20.2%

**Q.** For `CS(=O)(=O)N1CCc2cc(S(=O)(=O)Nc3ccc4oc5c(c4c3)CCCC5)ccc21`, which cytotoxicity is on record?
**A.** 84.6% (active)

**Q.** For `Cc1c(NC(=O)NC(=O)c2ccc(F)cc2)c(=O)n(-c2ccccc2)n1C`, which cytotoxicity is on record?
**A.** -11.2%

**Q.** For `CCOC(=O)c1[nH]c2ccccc2c1NC(=O)CN1CCCCC1`, which cytotoxicity is on record?
**A.** -11.1%

**Q.** Which cytotoxicity does the source give for `O=c1[nH]c(Cc2ccccc2)nc2c1oc1ccccc12` here?
**A.** 10.4%

**Q.** For `COc1ccc(CCNC(=O)CC2Nc3cc(C)c(C)cc3NC2=O)cc1OC` (centres undefined), which cytotoxicity is on record?
**A.** 0%

**Q.** With `c1ccc(C2=Nn3c(nnc3-c3cc(-c4ccccc4)n[nH]3)SC2)cc1` as the compound, how does the cytotoxicity read?
**A.** -6.7%

**Q.** With `CCn1c(=O)c(C(=O)NCCc2ccccc2)c(O)c2ccccc21` as the compound, how does the cytotoxicity read?
**A.** -11.5%

**Q.** Which cytotoxicity does the source give for `COCCn1cnc2c(c1=O)c1nc3ccccc3nc1n2/N=C/c1cccc(OC)c1OC` here?
**A.** 9.4%

**Q.** Which cytotoxicity does the source give for `Cc1cccc(-n2ncc3c(NC4CCCCC4)ncnc32)c1` here?
**A.** 11.8%

**Q.** Which cytotoxicity does the source give for `Cc1c(NC(=O)CSc2nnnn2Cc2ccccc2)c(=O)n(-c2ccccc2)n1C` here?
**A.** -13.5%

**Q.** Which cytotoxicity does the source give for `CCN(CC)CCOc1nc(C)nc2c1oc1ccccc12` here?
**A.** -1.3%

**Q.** Which cytotoxicity does the source give for `CCN(CC)C(=O)Oc1ccc2c(=O)c(-c3ccccc3)coc2c1` here?
**A.** -28%

**Q.** Which cytotoxicity does the source give for `CCc1ccc2c(c1)C(C)=CC(C)(C)N2` here?
**A.** -4.3%

**Q.** Which cytotoxicity does the source give for `O=C(c1ccccc1)c1coc2ccc(O)c(Cl)c12` here?
**A.** -15%

**Q.** With `NC(=O)C1CCN(c2ncnc3c2c(-c2ccccc2)cn3-c2ccccc2)CC1` as the compound, how does the cytotoxicity read?
**A.** -9%

**Q.** With `Cc1cc(S(=O)(=O)N2CCC(NC(=O)C34CC5CC(CC(C5)C3)C4)CC2)ccc1-n1cnnn1` as the compound, how does the cytotoxicity read?
**A.** -5.5%

**Q.** Which cytotoxicity does the source give for `O=C(NCCN1C(=O)C2C3C=CC(C3)C2C1=O)Nc1ccc(Br)cc1` (centres undefined) here?
**A.** 8.1%

**Q.** For `CC1(N2CCOCC2)CC2(O)C(=[N+]1[O-])CCc1nonc12` (centres undefined), which cytotoxicity is on record?
**A.** 17.7%

**Q.** Which cytotoxicity does the source give for `COc1ccc(OC)c2[nH]c(=O)c(CCNC(=O)CC(C)C)cc12` here?
**A.** -6.6%

**Q.** For `CC(=O)c1sc(NC(=O)C2(F)C(F)(F)C(F)(F)C(F)(F)C(F)(F)C2(F)F)nc1C`, which cytotoxicity is on record?
**A.** 51% (active)

**Q.** With `CN1CCN(CCC(=O)N2c3ccccc3Sc3ccc(Cl)cc32)CC1` as the compound, how does the cytotoxicity read?
**A.** 35.1%

**Q.** With `N#Cc1ccc(-c2ccco2)nc1SCC(=O)c1ccc(Cl)cc1` as the compound, how does the cytotoxicity read?
**A.** 19.1%

**Q.** Which cytotoxicity does the source give for `Cc1nn2c(-c3ccc(Cl)cc3Cl)nnc2s1` here?
**A.** -0.2%

**Q.** For `CC(C)OCCCNC(=O)CN1CCN(Cc2ccccc2Cl)C1=O`, which cytotoxicity is on record?
**A.** -6.4%

**Q.** Which cytotoxicity does the source give for `Cc1ccc(S(=O)(=O)N(CC(=O)NCc2ccncc2)C2CCCCC2)cc1` here?
**A.** 1.7%

**Q.** With `CN1CCN(c2nc(N3CCN(CCO)CC3)nc3ccccc23)CC1` as the compound, how does the cytotoxicity read?
**A.** 8.2%

**Q.** Which cytotoxicity does the source give for `O=S(=O)(Nc1ccc2c(c1)OCCO2)c1cccc2cccnc12` here?
**A.** 4.7%

**Q.** For `CCN1CCN(c2ccc(NC(=O)c3cccc4ncccc34)cc2)CC1`, which cytotoxicity is on record?
**A.** -12.5%

**Q.** With `CC(C)Cn1c(N)c(C(=O)NCC2CCCO2)c2nc3ccccc3nc21` (centres undefined) as the compound, how does the cytotoxicity read?
**A.** 22.7%

**Q.** With `O=C1NC2(CCCC2)N=C1c1ccc(Cl)cc1` as the compound, how does the cytotoxicity read?
**A.** -2.2%

**Q.** For `CN(c1ccccc1C(=O)NCc1ccco1)S(C)(=O)=O`, which cytotoxicity is on record?
**A.** 3.4%

**Q.** For `O=C(Nc1nnc(C2CC2)o1)c1ccc(S(=O)(=O)N2CCCc3ccccc32)cc1`, which cytotoxicity is on record?
**A.** 60.6% (active)

**Q.** With `O=C(Nc1ccc(S(=O)(=O)NCCc2ccccc2)cc1)c1ccc(Br)o1` as the compound, how does the cytotoxicity read?
**A.** 15.9%

**Q.** Which cytotoxicity does the source give for `CCOC(=O)c1ccccc1NC(=O)C1COc2ccccc2O1` (centres undefined) here?
**A.** -10.4%

**Q.** With `COc1ccc(N2CCN(C(=O)c3ccc(-n4nc(C)cc4C)cc3)CC2)cc1` as the compound, how does the cytotoxicity read?
**A.** 2.6%

**Q.** With `COc1ccc(C(=O)Nn2c(SCC(=O)NCC3CCCO3)nc3ccccc3c2=O)cc1` (centres undefined) as the compound, how does the cytotoxicity read?
**A.** -11%

**Q.** Which cytotoxicity does the source give for `Cc1c(N(C)C(=O)c2ccco2)c(=O)n(-c2ccccc2)n1C` here?
**A.** 8.3%

**Q.** Which cytotoxicity does the source give for `CCn1c2ccccc2c2cc(NC(=O)c3ccco3)ccc21` here?
**A.** 66.2% (active)

Source: PubChem BioAssay AID431 (Sanford-Burnham Center for Chemical Genomics, 2006)
